From ChEMBL document CHEMBL1961873, “Compounds: GSK PKIS; Assays: Nanosyn kinase panel” (2012) come the findings set out here.

Assay [1] has as its target T1, 3-phosphoinositide-dependent protein kinase 1 (Homo sapiens) (UniProt O15530).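 Further: values are mean inhibition of PDK1.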
T1 sequence (whole entry): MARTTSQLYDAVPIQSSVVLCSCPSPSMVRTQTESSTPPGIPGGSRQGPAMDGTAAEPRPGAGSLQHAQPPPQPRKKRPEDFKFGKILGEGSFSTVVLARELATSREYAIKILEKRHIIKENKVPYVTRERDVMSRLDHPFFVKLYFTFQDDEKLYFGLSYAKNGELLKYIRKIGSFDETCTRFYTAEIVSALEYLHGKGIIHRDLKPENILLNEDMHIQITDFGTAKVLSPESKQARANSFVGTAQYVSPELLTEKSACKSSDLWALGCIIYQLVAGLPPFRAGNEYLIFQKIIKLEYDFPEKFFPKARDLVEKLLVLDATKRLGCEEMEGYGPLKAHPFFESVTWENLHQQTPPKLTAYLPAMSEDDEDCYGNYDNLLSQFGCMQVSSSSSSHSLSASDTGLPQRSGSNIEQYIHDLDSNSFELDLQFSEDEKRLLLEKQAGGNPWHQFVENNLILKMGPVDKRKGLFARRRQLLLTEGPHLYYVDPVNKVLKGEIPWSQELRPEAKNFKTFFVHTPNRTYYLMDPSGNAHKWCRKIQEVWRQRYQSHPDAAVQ
The conditions noted are these: at 0.1 µM.

The target of assay [2] is cAMP-dependent protein kinase catalytic subunit alpha (Homo sapiens) (UniProt P17612). The conditions noted are these: at 0.1 µM.
The target is the same in assay [3]. The conditions noted are these: at 1 µM.
Assay [4] has as its target Protein kinase C alpha type (Homo sapiens) (UniProt P17252). The conditions noted are these: at 0.1 µM.
Assay [5] shares this target. The conditions noted are these: at 1 µM.
In assay [6] the target is Protein kinase C beta type (Homo sapiens) (UniProt P05771). The conditions noted are these: at 0.1 µM.
Sequence of Protein kinase C beta type (Homo sapiens) (P05771 2-671 limits assumed): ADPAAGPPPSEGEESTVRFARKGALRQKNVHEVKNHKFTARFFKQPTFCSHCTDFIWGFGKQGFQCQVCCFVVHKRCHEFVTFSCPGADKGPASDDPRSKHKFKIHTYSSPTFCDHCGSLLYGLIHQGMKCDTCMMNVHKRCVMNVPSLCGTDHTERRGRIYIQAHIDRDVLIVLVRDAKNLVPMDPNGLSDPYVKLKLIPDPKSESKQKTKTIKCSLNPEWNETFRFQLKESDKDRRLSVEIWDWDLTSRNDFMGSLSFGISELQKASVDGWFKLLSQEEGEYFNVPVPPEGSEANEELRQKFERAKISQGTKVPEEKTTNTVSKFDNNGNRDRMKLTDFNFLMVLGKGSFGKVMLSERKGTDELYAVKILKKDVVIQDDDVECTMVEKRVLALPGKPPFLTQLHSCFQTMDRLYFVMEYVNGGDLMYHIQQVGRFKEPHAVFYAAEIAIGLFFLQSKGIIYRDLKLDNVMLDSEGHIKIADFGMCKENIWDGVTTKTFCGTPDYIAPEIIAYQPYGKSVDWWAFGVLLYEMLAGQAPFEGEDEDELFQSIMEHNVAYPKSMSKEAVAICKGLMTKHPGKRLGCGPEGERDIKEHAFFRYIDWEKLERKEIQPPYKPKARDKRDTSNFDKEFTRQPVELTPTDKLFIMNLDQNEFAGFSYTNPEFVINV
For assay [7] the target is unchanged. The conditions noted are these: at 1 µM.
Assay [8] concerns the target Protein kinase C eta type (Homo sapiens) (UniProt P24723). The conditions noted are these: at 0.1 µM.
For assay [9] the target is unchanged. The conditions noted are these: at 1 µM.
Assay [10] deals with Protein kinase C gamma type (Homo sapiens) (UniProt P05129). The conditions noted are these: at 0.1 µM.
For assay [11] the target is unchanged. The conditions noted are these: at 1 µM.
In assay [12] the target is T2, Protein kinase C iota type (Homo sapiens) (UniProt P41743).
T2 sequence (whole entry): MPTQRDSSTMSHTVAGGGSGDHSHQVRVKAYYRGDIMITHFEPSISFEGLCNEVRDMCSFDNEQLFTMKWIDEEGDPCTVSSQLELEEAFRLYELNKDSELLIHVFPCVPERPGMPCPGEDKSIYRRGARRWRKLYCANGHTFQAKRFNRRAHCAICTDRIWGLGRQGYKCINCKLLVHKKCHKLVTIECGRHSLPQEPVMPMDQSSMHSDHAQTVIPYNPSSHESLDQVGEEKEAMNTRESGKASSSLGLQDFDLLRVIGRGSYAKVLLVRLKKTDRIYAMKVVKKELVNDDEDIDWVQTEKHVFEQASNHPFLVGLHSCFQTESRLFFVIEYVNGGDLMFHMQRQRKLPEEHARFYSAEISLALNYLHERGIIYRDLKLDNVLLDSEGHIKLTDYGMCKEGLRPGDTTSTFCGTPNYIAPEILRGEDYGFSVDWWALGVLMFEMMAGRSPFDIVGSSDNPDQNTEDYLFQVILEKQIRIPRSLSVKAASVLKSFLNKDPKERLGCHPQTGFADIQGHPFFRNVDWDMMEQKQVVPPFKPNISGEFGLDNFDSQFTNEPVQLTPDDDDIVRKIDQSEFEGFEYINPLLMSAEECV
The conditions noted are these: at 0.1 µM.

For assay [13], the target named is T2, Protein kinase C iota type (Homo sapiens). The conditions noted are these: at 1 µM.
Assay [14] has as its target Protein kinase C theta type (Homo sapiens) (UniProt Q04759). The conditions noted are these: at 0.1 µM.
For assay [15] the target is unchanged. The conditions noted are these: at 1 µM.
In assay [16] the target is Protein kinase C beta type (Homo sapiens) (UniProt P05771). The conditions noted are these: at 0.1 µM. The source holds these as a separate data set.
The target is the same in assay [17]. The conditions noted are these: at 1 µM. The source holds these as a separate data set.
Assay [18] concerns the target T3, Serine/threonine-protein kinase D1 (Homo sapiens) (UniProt Q15139).
T3 sequence (whole entry): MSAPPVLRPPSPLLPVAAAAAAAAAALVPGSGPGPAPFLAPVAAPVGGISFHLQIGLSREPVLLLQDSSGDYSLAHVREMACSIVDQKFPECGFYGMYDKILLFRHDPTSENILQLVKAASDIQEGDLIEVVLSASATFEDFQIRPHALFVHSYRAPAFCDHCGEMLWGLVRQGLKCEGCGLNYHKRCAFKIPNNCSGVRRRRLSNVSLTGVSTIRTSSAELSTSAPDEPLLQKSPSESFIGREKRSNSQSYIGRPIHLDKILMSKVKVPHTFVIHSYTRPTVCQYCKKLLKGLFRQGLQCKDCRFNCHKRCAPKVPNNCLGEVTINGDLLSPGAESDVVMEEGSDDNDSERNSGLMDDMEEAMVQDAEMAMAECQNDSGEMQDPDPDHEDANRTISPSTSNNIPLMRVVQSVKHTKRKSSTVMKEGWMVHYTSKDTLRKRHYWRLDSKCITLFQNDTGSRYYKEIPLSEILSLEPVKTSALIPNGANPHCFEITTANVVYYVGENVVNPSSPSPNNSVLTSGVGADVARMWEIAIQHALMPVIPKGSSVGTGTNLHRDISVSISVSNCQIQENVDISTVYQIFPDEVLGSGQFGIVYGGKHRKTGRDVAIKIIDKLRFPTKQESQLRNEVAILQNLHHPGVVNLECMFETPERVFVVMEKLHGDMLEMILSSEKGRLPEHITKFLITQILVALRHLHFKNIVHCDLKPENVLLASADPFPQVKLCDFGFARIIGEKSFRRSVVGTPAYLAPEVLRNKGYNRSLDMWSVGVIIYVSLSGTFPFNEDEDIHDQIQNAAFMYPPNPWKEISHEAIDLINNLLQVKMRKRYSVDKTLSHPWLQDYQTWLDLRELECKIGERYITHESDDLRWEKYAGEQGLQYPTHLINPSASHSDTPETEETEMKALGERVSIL
The conditions noted are these: at 0.1 µM.

Assay [19] has as its target T3, Serine/threonine-protein kinase D1 (Homo sapiens). The conditions noted are these: at 1 µM.
For assay [20], the target named is T4, Serine/threonine-protein kinase D2 (Homo sapiens) (UniProt Q9BZL6).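 Further: reported percent inhibition values are means, part of the GSK PKIS kinase panel screen.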
T4 sequence (whole entry): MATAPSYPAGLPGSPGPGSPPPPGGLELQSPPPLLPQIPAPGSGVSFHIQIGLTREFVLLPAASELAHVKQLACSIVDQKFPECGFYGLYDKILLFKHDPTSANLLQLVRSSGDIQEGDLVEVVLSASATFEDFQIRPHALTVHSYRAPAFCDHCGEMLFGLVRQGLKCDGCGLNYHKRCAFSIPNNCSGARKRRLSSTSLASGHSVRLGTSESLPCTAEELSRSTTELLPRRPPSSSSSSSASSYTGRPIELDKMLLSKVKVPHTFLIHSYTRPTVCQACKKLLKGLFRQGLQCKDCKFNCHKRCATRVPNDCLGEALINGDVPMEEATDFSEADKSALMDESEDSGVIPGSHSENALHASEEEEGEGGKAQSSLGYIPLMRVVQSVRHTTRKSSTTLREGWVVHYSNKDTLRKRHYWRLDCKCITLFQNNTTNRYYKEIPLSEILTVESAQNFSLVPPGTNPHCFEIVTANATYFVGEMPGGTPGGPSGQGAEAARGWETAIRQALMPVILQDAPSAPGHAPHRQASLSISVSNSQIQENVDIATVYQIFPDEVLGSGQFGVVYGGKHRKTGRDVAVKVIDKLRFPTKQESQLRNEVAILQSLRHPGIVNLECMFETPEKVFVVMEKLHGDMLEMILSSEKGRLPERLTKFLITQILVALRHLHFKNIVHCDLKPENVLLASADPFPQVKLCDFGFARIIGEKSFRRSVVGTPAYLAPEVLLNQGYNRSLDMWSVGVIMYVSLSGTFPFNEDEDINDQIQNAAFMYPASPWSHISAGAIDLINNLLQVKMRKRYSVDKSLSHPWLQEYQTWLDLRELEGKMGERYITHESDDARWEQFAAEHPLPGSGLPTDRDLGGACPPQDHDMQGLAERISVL
The conditions noted are these: at 0.1 µM.

Sequence of Protein kinase C eta type (Homo sapiens) (P24723 whole entry): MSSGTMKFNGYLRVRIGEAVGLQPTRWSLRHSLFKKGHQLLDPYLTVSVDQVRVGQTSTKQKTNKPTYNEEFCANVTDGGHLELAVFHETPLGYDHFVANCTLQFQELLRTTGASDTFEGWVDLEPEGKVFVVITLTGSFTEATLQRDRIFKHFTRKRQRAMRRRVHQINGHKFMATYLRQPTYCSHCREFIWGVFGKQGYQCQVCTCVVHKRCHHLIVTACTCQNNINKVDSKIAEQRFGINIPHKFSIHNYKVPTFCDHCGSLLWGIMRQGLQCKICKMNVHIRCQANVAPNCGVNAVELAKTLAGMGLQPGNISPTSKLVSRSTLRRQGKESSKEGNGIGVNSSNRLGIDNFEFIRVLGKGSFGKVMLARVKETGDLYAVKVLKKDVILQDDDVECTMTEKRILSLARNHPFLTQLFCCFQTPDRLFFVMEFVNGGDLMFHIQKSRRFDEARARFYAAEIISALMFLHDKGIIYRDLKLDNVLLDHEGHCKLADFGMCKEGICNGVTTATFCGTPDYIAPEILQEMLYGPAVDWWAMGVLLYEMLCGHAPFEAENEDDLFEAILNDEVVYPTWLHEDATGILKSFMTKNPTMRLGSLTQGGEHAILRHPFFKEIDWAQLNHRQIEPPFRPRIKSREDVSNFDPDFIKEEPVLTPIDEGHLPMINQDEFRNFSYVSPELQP
Sequence of Protein kinase C theta type (Homo sapiens) (Q04759 whole entry, looked up): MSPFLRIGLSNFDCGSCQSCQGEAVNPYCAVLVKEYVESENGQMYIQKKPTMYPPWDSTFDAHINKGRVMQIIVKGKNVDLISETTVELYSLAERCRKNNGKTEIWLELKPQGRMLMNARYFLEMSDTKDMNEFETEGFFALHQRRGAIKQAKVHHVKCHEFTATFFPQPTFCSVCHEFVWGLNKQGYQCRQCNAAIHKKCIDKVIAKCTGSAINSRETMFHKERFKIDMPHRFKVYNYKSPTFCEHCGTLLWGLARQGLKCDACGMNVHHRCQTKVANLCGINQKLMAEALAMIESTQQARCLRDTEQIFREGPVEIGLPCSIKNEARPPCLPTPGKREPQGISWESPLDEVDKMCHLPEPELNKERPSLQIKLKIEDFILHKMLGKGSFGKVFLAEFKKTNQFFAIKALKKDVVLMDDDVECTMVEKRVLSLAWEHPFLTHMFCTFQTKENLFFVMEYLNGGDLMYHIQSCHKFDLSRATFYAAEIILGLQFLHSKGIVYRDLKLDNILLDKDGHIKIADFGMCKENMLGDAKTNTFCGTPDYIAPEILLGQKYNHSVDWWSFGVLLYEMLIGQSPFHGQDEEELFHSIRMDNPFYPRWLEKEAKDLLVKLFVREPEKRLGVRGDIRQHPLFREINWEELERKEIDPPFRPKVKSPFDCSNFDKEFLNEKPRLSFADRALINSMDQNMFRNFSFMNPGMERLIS

As a reminder, the inhibition is the change of the read-out against control, counted positive when it falls. `Cc1nnc(-c2ccc(C)c(-c3ccc(C(=O)Nc4cccc(C#N)c4)cc3)c2)o1`: the inhibition in assay [1] was 0.99%; in assay [2] it was 2.18%; in [3], 1.76%; in assay [4], 0.5%; in [5], 0.89%; in assay [6], -0.92%. In addition, the inhibition is 2.05% in assay [7]; 0.8% in [8]; 3.76% in assay [9]; 1.49% in assay [10]; 5.13% in assay [11]; -0.73% in [12]. Also, the inhibition was -1.05% in assay [13]; 1% in assay [14]; 1.47% in assay [15]; 1.09% in assay [16]; 1.38% in [17]; 4.29% in assay [18]. Moreover, the inhibition in assay [19] was 4.48%; in assay [20] it was 2.17%.

Regarding `O=C(Nc1n[nH]c2nc(-c3ccco3)c(Br)cc12)C1CC1`, the inhibition in [1] was determined as 2%; in assay [2], 1.31%; in assay [3], 2.05%; in assay [4] it was 0.29%; in assay [5] it was 0.28%; in assay [6] it was 1.29%. Further, the inhibition in [7] was -0.77%; in [8], 3.62%; in assay [9], 2.72%; in assay [10] it was 0.45%; in assay [11] it was 3.32%; in assay [12], 0.86%. The inhibition was found to be 2.37% in assay [13]; 1.29% in assay [14]; 0.79% in [15]; 0.69% in assay [16]; 1.19% in [17]; 2.8% in assay [18]. Also, the results for the inhibition in assay [19] and in [20] were 5.78% and 3%, respectively.

Consider `CC1=C(C(=O)Nc2ccc3[nH]ncc3c2)C(c2ccc(F)cc2)NC(=O)N1` (stereo not given), for which the inhibition in assay [1] was 0.63%; in assay [2] it was 3.81%; in assay [3] it was 30.4%; in assay [4] it was 0.69%; in assay [5], 0.39%; in assay [6], -0.65%. Also, the inhibition was determined as 1.36% in assay [7]; 3.55% in [8]; 10.8% in assay [9]; 0.38% in [10]; 2.9% in assay [11]; 1.83% in assay [12]. Also, the inhibition came to 1.22% in assay [13]; 1.63% in [14]; 3.15% in assay [15]; 1.62% in assay [16]; 1.76% in [17]; 3.15% in [18]. In addition, the results for the inhibition in [19] and in assay [20] were 8.16% and 3.76%, respectively.

With `CCCN1CCC(Oc2cc(Nc3nc(Nc4cccc(F)c4C(N)=O)c4cc[nH]c4n3)c(OC)cc2Cl)CC1`, the inhibition was 1.74% in [1]; 9.14% in assay [2]; 9.18% in assay [3]; 0.7% in [4]; 11.2% in assay [5]; 0.29% in [6]. Further, the inhibition in assay [7] was 1.21%; in assay [8], 2.42%; in [9], 1.59%; in assay [10], 2.93%; in assay [11], 14.8%; in assay [12] it was 1.04%. In addition, the inhibition in [13] amounted to 1.06%; in assay [14] it was 1.35%; in assay [15] it was 7.05%; in [16] it was 1.2%; in [17] it was 4.52%; in [18], 0.11%. Also, the inhibition in [19] is 7.94%; in assay [20], -0.33%.

`COc1cc(C)c(NC(=O)CN(C)C)cc1Nc1nc(Nc2cccc(F)c2C(N)=O)c2cc[nH]c2n1`: the inhibition in [1] is 2.96%; in [2] it was 1.08%; in [3] it was -0.43%; in [4] it was 1.34%; in assay [5], 5.42%; in [6] it was -0.18%. Further, the inhibition in assay [7] is -0.1%; in assay [8], 1.08%; in [9], 1.46%; in assay [10] it was 3.92%; in [11] it was 8.9%; in assay [12], -0.31%. The inhibition in assay [13] amounted to 1.29%; in assay [14], 0.13%; in assay [15], 0.13%; in assay [16], 0.38%; in [17] it was 0.55%; in [18], 2.21%. Besides, the inhibition in [19] was found to be 18.1%; in assay [20], 3.43%.

`NC(=O)c1ccc(-c2nc(-c3ccccn3)c(-c3ccc4c(c3)OCO4)[nH]2)cc1`: the inhibition was 2.65% in [1]; 1% in assay [2]; 2.8% in assay [3]; 1.23% in [4]; 3.42% in assay [5]; -0.16% in assay [6]. Also, the inhibition in assay [7] was 2.78%; in assay [8], -0.32%; in assay [9], -0.29%; in assay [10] it was -0.15%; in assay [11], 3.47%; in assay [12] it was 0.81%. Further, the inhibition in assay [13] is -0.05%; in assay [14], 0.77%; in assay [15], 1.31%; in [16], 1.96%; in [17] it was 5.1%; in assay [18] it was 2.47%. In addition, the inhibition in assay [19] turned out to be 5.43%; in [20], 2.87%.

As for `CCn1c(-c2nonc2N)nc2cncc(C(=O)N3CCNCC3)c21`, the inhibition in assay [1] turned out to be 2.8%; in [2], 4.17%; in assay [3], 8.74%; in assay [4] it was 0.92%; in assay [5], 1.73%; in assay [6], 2.12%. The inhibition in [7] was found to be 4.3%; in assay [8] it was 6.14%; in [9] it was 4.16%; in [10], 1.3%; in assay [11] it was 0.03%; in assay [12] it was 1.74%. For the same compound, the inhibition in [13] amounted to 0.89%; in assay [14] it was 3.06%; in assay [15], 3.7%; in assay [16], 1.85%; in assay [17] it was 3.67%; in assay [18] it was 5.23%. Moreover, the inhibition in assay [19] was found to be 6.72%; in assay [20] it was 5.57%.
